Measurements reported in PubChem BioAssay (NCATS).
Inconclusive results are not listed. The source made the active and inactive calls. Calls follow the shape of the dose curve; as a rule, active = well fitted cell-killing curve with a large enough effect; inconclusive = small, poorly fitted or top-dose-only effect, or effect the other way; inactive = no such curve, though single readings can be large or run the other way.

assay: Quantitative High-Throughput drug screen in 47 multiple myeloma cell lines against the NCATS MIPE library collection: MM1R_ATCC cell viability assay (AID 1918981); conditions: MM1R multiple myeloma cells, CellTiter-Glo viability, 48 h; series mostly up to 45.8 µM; also: nearly all actives have a fitted effect of over 35% in size
Text: PI: Beverly A. Mock Ph.D.
Laboratory of Cancer Biology and Genetics,
Center for Cancer Research, National Cancer Institute,
National Institute of Health, Bethesda, Maryland
Drug resistance and disease progression are common in multiple myeloma (MM) patients, underscoring the need for new therapeutic combinations. […] We hypothesized that effective combinations would reduce MYC expression and enhance p16 activity. […] These preclinical data identify potentially useful drug combinations for evaluation in drug-resistant MM and reveal potential mechanisms of combined drug sensitivity.
Described herein is the primary MIPE qHTS used to cherrypick compounds. Validated compounds were then further tested for potential synergistic activiy.
[1] Peat TJ, Gaikwad SM, Dubois W, Gyabaah-Kessie N, Zhang S, Gorjifard S, Phyo Z, Andres M, Hughitt VK, Simpson RM, Miller MA, Girvin AT, Taylor A, Williams D, D'Antonio N, Zhang Y, Rajagopalan A, Flietner E, Wilson K, Zhang X, Shinn P, Klumpp-Thomas C, McKnight C, Itkin Z, Chen L, Kazandijian D, Zhang J, Michalowski AM, Simmons JK, Keats J, Thomas CJ, Mock BA. Drug combinations identified by high-throughput screening promote cell cycle transition and upregulate Smad pathways in myeloma. Cancer Lett. 2023 Aug 1;568:216284. doi: 10.1016/j.canlet.2023.216284. Epub 2023 Jun 24. PMID: 37356470; PMCID: PMC10408729.
SEQUENCE No. (e.g., 1, 2, 3, etc.); […] (e.g., Cells, Incubation, Reagent, etc.); VALUE and DESCRIPTION.
1; Cells; 5 uL; white, solid bottom 1536-well Greiner assay plate.
2; Compounds; 23 nL; Kalypsis pin tool (Wako USA) equipped with a 1536-well pin head to transfer to the assay plates.
3; Incubation; 48 hours; 37C incubation.
4; Reagent;5uL; CellTiter Glo (Promega).
5; Detector; 425V; Luminescence; Viewlux PerkinElmer.
NOTES (numbers refer to Sequence numbers above)
1. The cell-based screening methods employed in this study were like those previously published. Briefly, the corresponding myeloma cell lines were screened in 1,536-well plates with 500 cells, 5-uL per well for inhibition of cell viability (assessed by measuring ATP levels with CellTiterGlo).
2. NCATS MIPE 4.0 library of approved and investigational drugs were added using the Kalypsis pin tool. Wells treated with DMSO only for 100% viability and media only for 0% viability were used as controls.
3. The assay plates were covered and incubated for 48 hours in a 37C, 5% CO2 incubator with controlled humidity.
4. After 48 hours, CellTilter-GloTM luminescent substrate mix (Promega) reagent was added to the assay plate and plates we incubated for 5 min at room temperature.
5. Signal was measured as median relative luminescence units on a ViewLux (PerkinElmer) multiplate reader.
[1] Heske CM, Davis MI, Baumgart JT, Wilson K, Gormally MV, Chen L, Zhang X, Ceribelli M, Duveau DY, Guha R, Ferrer M, Arnaldez FI, Ji J, Tran HL, Zhang Y, Mendoza A, Helman LJ, Thomas CJ. Matrix Screen Identifies Synergistic Combination of PARP Inhibitors and Nicotinamide Phosphoribosyltransferase (NAMPT) Inhibitors in Ewing Sarcoma. Clin Cancer Res. 2017 Dec 1;23(23):7301-7311. doi: 10.1158/1078-0432.CCR-17-1121. Epub 2017 Sep 12. PMID: 28899971; PMCID: PMC6636827.
Potency is read from the fitted curve at half-maximal effect.

| SMILES | Potency |
| --- | --- |
| Cc1c(CN2CCN(S(C)(=O)=O)CC2)sc2c(N3CCOCC3)nc(-c3cnc(N)nc3)nc12 | 26.4 nM (active) |
| N#CCNC(=O)c1ccc(-c2ccnc(Nc3ccc(N4CCOCC4)cc3)n2)cc1 | 9350 nM (active) |
| CC(C)c1nn(-c2c(Cl)cccc2Cl)c2nc(Cc3ccc(OCCO)cc3)[nH]c(=O)c12 | 41.8 nM (active) |
| O=C(Nc1cn[nH]c1-c1nc2ccc(CN3CCOCC3)cc2[nH]1)NC1CC1 | 2960 nM (active) |
| Nc1ncnc2c1c(-c1cnc3[nH]ccc3c1)nn2C1CCCC1 | 2090 nM (active) |
| CC[C@@H]1C(=O)N(C)c2cnc(Nc3ccc(C(=O)NC4CCC(N5CCN(CC6CC6)CC5)CC4)cc3OC)nc2N1C(C)C (stereo not given in full) | 1870 nM (active) |
| COc1ccc(-n2nc(C(N)=O)c3c2C(=O)N(c2ccc(N4CCCCC4=O)cc2)CC3)cc1 | inactive |
| Cn1c(=O)n(-c2ccc(C(C)(C)C#N)cc2)c2c3cc(-c4cnc5ccccc5c4)ccc3ncc21 | 118 nM (active) |
| COc1cccc2nc(-c3cccs3)nc(NN3C(=O)C=C(C)C3=O)c12 | 187 nM (active) |
| Cc1ccc(C(=O)Nc2cccc(C(F)(F)F)c2)cc1-c1ccc2nc(NCCN3CCOCC3)ncc2c1 | 14800 nM (active) |
| COc1cc(OC2CCN(C)CC2)ccc1Nc1ncc2c(n1)n(C1CCCC1)c(=O)n2C | 18700 nM (active) |
| CC=C1NC(=O)[C@H]2CSSCCC=C[C@H](CC(=O)N[C@H](C(C)C)C(=O)N2)OC(=O)[C@H](C(C)C)NC1=O | 16.6 nM (active) |
| C=C1C(=CC=C2CCC[C@]3(C)[C@@H]([C@H](C)C=C[C@H](C)C(C)C)CC[C@@H]23)C[C@@H](O)C[C@@H]1O | 1660 nM (active) |
| Cc1cc(Nc2nc(N[C@@H](C)c3ccc(F)cc3)c(C#N)cc2F)n[nH]1 | 3320 nM (active) |
| CC1(C)CCC(c2ccc(Cl)cc2)=C(CN2CCN(c3ccc(C(=O)NS(=O)(=O)c4ccc(N[C@H](CCN5CCOCC5)CSc5ccccc5)c(S(=O)(=O)C(F)(F)F)c4)cc3)CC2)C1 | 187 nM (active) |
| O=C(O)CCCc1c[nH]c2ccccc12 | inactive |
| O=C(O)c1ccc2cc(-c3ccc(O)c(C45CC6CC(CC(C6)C4)C5)c3)ccc2c1 | 662 nM (active) |
| O=C(C=Cc1c(C(=O)O)[nH]c2cc(Cl)cc(Cl)c12)Nc1ccccc1 | inactive |
| COc1cc2c(Oc3ccc(NC(=O)C4(C(=O)Nc5ccc(F)cc5)CC4)cc3F)ccnc2cc1OCCCN1CCOCC1 | 4180 nM (active) |
| COC(=O)Nc1nc2ccc(C(=O)c3ccc(F)cc3)cc2[nH]1 | 833 nM (active) |

| SMILES | Potency |
| --- | --- |
| Cc1cn2c(-c3cn[nH]c3)cnc2c(Nc2ccc(C(=O)N3CCNCC3)cc2F)n1 | 20900 nM (active) |
| Cc1ccc(C(=O)Nc2ccc(CN3CCN(C)CC3)c(C(F)(F)F)c2)cc1C#Cc1cnc2cccnn12 | 3320 nM (active) |
| C[C@@H](Oc1cc(-n2cnc3ccc(CN4CCN(C)CC4)cc32)sc1C(N)=O)c1ccccc1C(F)(F)F | 59 nM (active) |
| Cn1c2ccccc2c2c3c(c4c5ccccc5n(CCC#N)c4c21)CNC3=O | 1660 nM (active) |
| CN(C)c1nc(Cc2ccc(NC(=O)c3ccc4ccccc4c3)cc2)nc(Cl)c1CC(=O)O | inactive |
| CC1(O)CC(c2nc(-c3ccc4ccc(-c5ccccc5)nc4c3)c3c(N)nccn23)C1 (stereo not given) | 187 nM (active) |
| CCc1c2c(nc3ccc(O)cc13)-c1cc3c(c(=O)n1C2)COC(=O)[C@]3(O)CC | 11.8 nM (active) |
| CC1(C)CC(=O)c2c(C(F)(F)F)nn(-c3ccc(C(N)=O)c(NC4CCC(OC(=O)CN)CC4)c3)c2C1 (stereo not given) | 209 nM (active) |
| O=C(C=Cc1cccc(S(=O)(=O)Nc2ccccc2)c1)NO | 1210 nM (active) |
| Nc1nc(NCCNc2ncc(-n3ccnc3)c(-c3ccc(Cl)cc3Cl)n2)ccc1[N+](=O)[O-] | 16600 nM (active) |
| O=c1[nH]c(=O)n(C2CCCO2)cc1F (stereo not given) | inactive |
| Nc1ccn([C@@H]2O[C@H](CO)[C@H](O)C2(F)F)c(=O)n1 | 9.3 nM (active) |
| COc1cc2nccc(Oc3ccc(NC(=O)C4(C(=O)Nc5ccc(F)cc5)CC4)cc3)c2cc1OC | 1870 nM (active) |
| NC(=O)c1c(OCc2c(F)cc(Br)cc2F)nsc1NC(=O)NCCCCN1CCCC1 | 20900 nM (active) |
| COc1cccc2c(NCc3ccccc3)nc(-n3c(N)nc4ccccc43)nc12 | 5900 nM (active) |
| CNC(=O)c1c(F)cccc1Nc1nc(Nc2cc3c(cc2OC)CCN3C(=O)CN(C)C)nc2[nH]ccc12 | 93.5 nM (active) |
| CCn1cc(-c2ccnc3[nH]c(-c4cccc(CN(C)C)c4)cc23)c(-c2ccc(NC(=O)N(C)C)cc2)n1 | 20900 nM (active) |
| Cc1ccc(NC(=O)C2(c3ccc4c(c3)OC(F)(F)O4)CC2)nc1-c1cccc(C(=O)O)c1 | 59 nM (active) |
| CNC(=O)c1ccccc1Nc1nc(Nc2ccc(N3CCOCC3)cc2OC)ncc1Cl | 833 nM (active) |
| CC(=O)Nc1sc2c(c1-c1nc3ccccc3s1)CNC2 | 18700 nM (active) |
